This is part of a sample that, as a whole, favours compounds with a hit. Of some 83,000 tested, about 20% had one in any assay.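 Negative percent growth values reflect cell death: -40 means 40% of the cells present at the start died, and -100 means all died.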 Calls of active or inactive are those of the source.

The assay deals with OVCAR-4 ovarian. As to the kind of experiment: NCI-60 one-dose screen, 48 h (100 = growth as untreated, 0 = no growth, -100 = all killed). As to conditions: 10 µM. The method, then:
Growth inhibition of the OVCAR-4 human tumor cell line is measured as a screen for anti-cancer activity. Cells are grown in 96 well plates and exposed to the test compound for 48 hours. Compounds are tested at a single concentration, which is 10^-5 M for most compounds. The reported endpoint is percent growth (GI% or GIPRCNT), where numbers from 0 - 100% represent growth inhibition, and numbers from -100% - 0 represent cell death. For example, a value of 40 represents 60% growth inhibition. A value of 0 means no net growth occurred over the course of the experiment. A value of -40 indicates 40% of cells at the beginning of the experiment died by the end of the experiment. A value of -100 means all cells are dead at the end of the experiment.
NCI-60 Human Tumor Cell Lines Screen was performed using the standard one-dose NCI protocol, which is described in more detail at https://dtp.cancer.gov/discovery_development/nci-60/default.htm.
Compounds with GIPRCNT values below 10 were considered active. Activity score was based on GIPRCNT using the following formula: […]
Score is 0 for GIPRCNT values of 100 or above, 50 for GIPRCNT values of 0, and 100 for GIPRCNT values of -100.
`CCNC(=O)N1CCc2c(Cl)c3c(c(OC)c2[C@@H]1[C@H]1OCc2c1ccc(OC)c2OC)OCCO3`: the growth was 57.6% (inactive). As for `O=C(NCc1ccccc1)C(Cl)Cl`, the growth was 102% (inactive).

Turning to `O=C1COCCN1c1ccc(NCc2cn(Cc3ccc(F)cc3)c3ccccc23)cc1`, the growth is -6.07% (active). In the case of `CCn1cc(-c2cc(-c3ccc(Cl)cc3)nc(N)n2)c(-c2ccc(Br)cc2)n1`, the growth is 82.2% (inactive). As to `COc1ccc(C2=C(c3cn(C)c4ccccc34)C(=O)OC2)cc1OC`, the growth was 39.8% (inactive).

Consider `COc1ccc(N(c2nc(-c3ccc([N+](=O)[O-])cc3)cs2)C(C)C)cc1`, for which the growth is 70% (inactive). Consider `O=C(NCCO)c1cccnc1`, for which the growth was 110% (inactive). The result for `CCOC(=O)c1nn(C2CCCCO2)c2ccc(NC(=O)CSc3nc4ccccc4c(=O)[nH]3)cc12` (stereo not given) reads 100% (inactive). For `Clc1ccc(N2CCN(CCCN3CCN(c4cccc(Cl)c4)CC3)CC2)cc1`, the growth is 55.7% (inactive). The result for `Cc1ccc(NCCN2CCCCC2)c2c(=O)c3ccccc3sc12` reads 56.9% (inactive); that for `C#C[C@]1(O)CC[C@H]2[C@@H]3CC=C4c5nc(Nc6ccccc6[N+](=O)[O-])sc5CC[C@]4(C)[C@H]3CC[C@@]21C`, 84.9% (inactive); that for `COc1cc2c(=O)[nH]c3cc([N+](=O)[O-])ccc3c2cc1[N+](=O)[O-]`, 54.1% (inactive). As to `CC(C)(C)c1cc(C(=O)Nc2ccccc2C(=O)NCCN)cc(C(C)(C)C)c1`, the growth is 43.3% (inactive).

As for `Cc1cccc(C[C@H](NC(=O)Nc2ccc(C)cc2F)C(=O)N[C@@H]2C(=O)N3C[C@H](O)C[C@H]3C(=O)N3CCN(C)C[C@H]3C(=O)N[C@@H](C)C(=O)N3C[C@H](C)C[C@H]3C(=O)O[C@H]2C)c1`, the growth is 12.9% (inactive). For `CCN(CC)c1ccc(/C=C/c2ccc3cc(C)ccc3[n+]2CC)cc1`, the growth is 21.2% (inactive). With `O=C(Nc1ccc(Nc2ccncc2)cc1)c1ccc([N+](=O)[O-])cc1`, the growth was 67.3% (inactive). The result for `CCN(CC)CCCCCCNc1cccc2cc(Br)cnc12` reads 87.5% (inactive); that for `COc1ccc(C2NC(=O)C(C#N)c3c2sc2c(F)cccc32)cc1` (stereo not given), 71.4% (inactive); that for `C#C[C@]1(O)CC[C@H]2[C@@H]3CC=C4c5nc(N)sc5CC[C@]4(C)[C@H]3CC[C@@]21C`, 63.4% (inactive). The result for `Cc1ccc(S(=O)(=O)N/N=C2\CC3CCC2(C)C3(C)C)cc1` (stereo not given) reads 104% (inactive); that for `CC1Cc2c(Cl)ncnc2N(C)c2ccccc21` (stereo not given), 21.5% (inactive).

For `O=C1COCCN1c1ccc(NCc2cn(Cc3ccccc3)c3ccccc23)cc1`, the growth is 62.6% (inactive). For `CCOC(CNC(=O)c1cccc([N+](=O)[O-])c1)OCC`, the growth is 109% (inactive). For `O=c1[nH]cnc2c1ccn2C1OC(CO)C(O)C1O` (stereo not given), the growth is 24.5% (inactive). Regarding `CCCCC(CCCCCC(CCCC)C1NC(C)Cc2cc(OC)c(OC)cc21)C1NC(C)Cc2cc(OC)c(OC)cc21` (stereo not given), the growth was -90.1% (active). Take `C1=C[C@H]2O[C@@H]1c1ccc3[nH]ccc3c12`: the growth is 115% (inactive).

Take `O=C1/C(=C\c2cccn2Cc2ccccc2)c2ccccc2N1c1c(Cl)cccc1Cl`: the growth is -2.5% (active).

Regarding `O=C(O)c1cccc(CN2CCN(c3cc4c(cc3F)c(=O)c(C(=O)O)cn4C3CC3)CC2)c1O`, the growth was 114% (inactive). To `O=C1NC(=O)C(Cc2ccccc2)(Cc2ccccc2)N1` belongs 91.2% (inactive); to `O=C(CCN1CCCCC1)c1ccc2ccccc2c1`, 114% (inactive); to `COc1ncnc2c(-c3ccccc3)cn(COCc3ccccc3)c12`, 54.4% (inactive). In the case of `C#CCOc1ccc(C2=NN(CC3CC3)C3N=C(Cl)c4ncn(CC5CC5)c4N23)cc1OCC#C` (stereo not given), the growth was 71.3% (inactive). As for `CC1(C(=O)O)CCC(N)(C(=O)O)C1(C)C` (stereo not given), the growth was 104% (inactive). Take `Cc1cc(-c2ccc(N=Nc3c(S(=O)(=O)O)cc4cc(S(=O)(=O)O)cc(N)c4c3O)c(C)c2)ccc1N=Nc1cc(S(=O)(=O)O)c2ccccc2c1O`: the growth is 105% (inactive). Regarding `CC(=O)Nc1ccc2nc3ccc(NC(C)=O)cc3[n+](-c3ccccc3)c2c1`, the growth was 86% (inactive). On to `Cc1ccc(-c2cc(-c3ccc(C)cc3)nc(N3CCN(CCNc4ccnc5cc(Cl)ccc45)CC3)n2)cc1`, for which the growth is -59.4% (active). On to `Cc1ccc2c(n1)C(=O)C(Cl)=C(Nc1ccc(N3CCN(C)CC3)cc1)C2=O`, for which the growth was -100% (active). `O=C(O)CSCc1nnc2n(Cc3ccccc3)c(=O)c3c4c(sc3n12)CCCC4`: the growth was 95.6% (inactive). Turning to `Cc1cc2c(C(C)C)c(O)c(O)c(C=NCc3ccoc3)c2c(O)c1-c1c(C)cc2c(C(C)C)c(O)c(O)c(C=NCc3ccco3)c2c1O`, the growth is 31.2% (inactive). Regarding `COc1ccc2c(c1)C(C)Cc1c(Cl)nc(C)nc1N2C` (stereo not given), the growth is 54.9% (inactive).

These data come from PubChem BioAssay (NCI).
